The values that follow come from PubChem BioAssay AID504725 (Broad Institute, 2011).

Results with a measured potency or affinity are listed apart. Active and inactive are the calls of the source. How the calls were made is not given here.

For the test, the target named is KSHV LANA C-terminal domain (residues 932-1162) binding to LBS DNA (UniProt O40947). Description: inhibitors of C-LANA binding to LBS DNA, dose response, biochemical, fluorescence polarization, cherry-picked samples (AID 504725). For orientation: In fluorescence polarisation assays a small probe gives low polarisation when free and higher when bound to something large.

With `O=c1c2c(nc3cc(-c4ccc(F)cc4)[nH]n13)CCC2`, the compound was called inactive.
For the compound `CCC(C)[C@H](NC(=O)[C@@H]1Cc2ccccc2CN1)C(=O)Nc1ccc2c(c1)OCO2` (some centres undefined), the call was inactive.
`FC(F)(F)c1nnc(-c2ccccc2)nc1N1CCCC1`: the call was inactive.
Take `Cc1cnc(NC(=O)Cc2c[nH]c3ccccc23)s1`: the outcome was inactive.
In the case of `COC(=O)\C(C(C)=O)=C(/C=C/C=C/C=C/N(C)C)N(C)C`, the compound was called inactive.
Next, `CS(=O)(=O)c1cccc(C(=O)Oc2ccccc2)c1`: “inactive”; `CCCCn1nc(CC(=O)O)c2ccccc2c1=O`: “inactive”; `Cc1ccc(OCC(=O)O/N=C(\N)Cc2ccc([N+](=O)[O-])cc2)cc1C`: “inactive”.
As to `Cc1cc(S(=O)(=O)NC2CCN(Cc3ccccc3)CC2)c(C)cc1Cl`, the compound was called inactive.
As for `O=S(=O)(O)c1cccc2cccc(Nc3ccccc3)c12`, the compound was called inactive.
In the case of `Cc1ccc(C(=O)c2coc3ccc(O)c(Cl)c23)cc1`, the result was inactive.
In the case of `O=C(O)/C=C/c1ccccc1Oc1ccccc1`, the compound was called inactive.
Next, `COc1ccc(-c2n[nH]c(=S)n2-c2ccc(C)cc2)cc1`: “inactive”; `COc1ccc(-c2cc(C(F)(F)F)n3ncc(C(=O)N4CCCCC4c4cccnc4)c3n2)cc1` (centres undefined): “inactive”; `O=C1c2ccccc2C(Nc2ccc3c(c2)OCCO3)N1Cc1ccc2c(c1)OCO2` (centres undefined): “inactive”.
Consider `CC(C)(C)OC(=O)C[C@@H]1C/C=C\C[C@H](CC(=O)N(CCO)Cc2ccccc2)C(=O)N[C@@H](c2ccccc2)COC1=O`, for which the outcome was inactive.
For the compound `NC(=S)N/N=C/c1ccc(-c2ccc([N+](=O)[O-])cc2)o1`, the call was inactive.
On to `CC(C)(C)OC(=O)N1CCC[C@H]1c1nnc(SCc2cccc(Cl)c2)o1`, for which the compound was classed as inactive.
Next, `NNc1nnc2c3cc(F)ccc3n(Cc3ccccc3)c2n1`: “inactive”; `Cc1cc(N)ccc1N=Nc1c(C)n(C)n(-c2ccccc2)c1=O`: “inactive”; `COc1ccc(OC)c(NC(=O)c2nnn(Cc3ccc(Br)cc3F)c2N)c1`: “inactive”.
`COc1cc(OC)cc(C(=O)NC2CC3CCC(C2)N3C)c1` (centres undefined): the call was inactive.
Turning to `COc1cc(C(=S)N2CCN(c3cccc(Cl)c3)CC2)ccc1O`, the compound was called inactive.
On to `CC1Cc2ccccc2N1C(=O)CCS(=O)(=O)c1cccs1` (centres undefined), for which the call was inactive.
For `CC(OC(=O)CCN1C(=O)C2CC=CCC2C1=O)C(=O)Nc1ccc(F)cc1` (centres undefined), the compound was classed as inactive.
`O=C(CN1CCN(C(=O)CNC(=O)c2ccc3c(c2)OCO3)CC1)Nc1ccc(F)cc1`: the outcome was inactive.
For the compound `Cc1cc(-c2nnc(SCC(=O)Nc3ccccc3)n2C)no1`, the result was inactive.
Consider `O=C(NCCCO)c1ccc2nc(-c3ccco3)c(-c3ccco3)nc2c1`, for which the compound was classed as inactive.
As for `CCOC(=O)c1c(C)nc2cc(C)ccn12`, the entry is “inactive”; as for `CCCc1cc(C(=O)Nc2ccc(C(=O)c3ccc(C)cc3)cc2)n(C)n1`, “inactive”.
Next, `O=C(O)CCN1C(=O)/C(=C\c2ccc(-c3nc4ccccc4s3)o2)SC1=S`: “inactive”; `COc1ccc(NC(=O)CO/N=C2/CCCc3nonc32)c(OC)c1`: “inactive”.
As to `COc1ccc(-c2cc(C(=O)N(C)CCc3ccc(OC)c(OC)c3)c3ccccc3n2)cc1`, the compound was called inactive.
Regarding `Cc1ccc2cccc(OCC(=O)NCCC3=CCCCC3)c2n1`, the result was inactive.
For the compound `COC(=O)Cn1c(=NC(=O)c2sc3ccccc3c2Cl)sc2cc(S(N)(=O)=O)ccc21`, the compound was classed as inactive.
Turning to `CC(C)CC(=O)Nc1nnc(CSCc2ccc(F)cc2)s1`, the outcome was inactive.
Turning to `CCN(c1ccc(C)cc1C)S(=O)(=O)c1nnc(NC(=O)c2ccco2)s1`, the compound was classed as inactive.
Consider `CCN(CC)C(=S)SC1CCCCN(C(=O)c2ccccc2)C1=O` (centres undefined), for which the outcome was inactive.
Next, `COCCN(C(=O)CN1CCCc2ccccc21)c1c(N)n(Cc2ccccc2)c(=O)[nH]c1=O`: “inactive”.
On to `O=C(Nc1ccc(Br)cn1)c1cccc2ccccc12`, for which the call was inactive.
Next, `CCOC(=O)CCCn1c(C)nc(=O)c(-c2ccccc2)c1C`: “inactive”; `COc1ccc(-c2csc(NC(=O)CSc3nc(C)nc4sc(C(=O)O)c(C)c34)n2)cc1`: “inactive”.
As for `CCOC(=O)c1ccc[n+](CC(=O)c2ccc(OC)cc2)c1`, the entry is “inactive”; as for `CC[C@H](C)[C@H](NC(N)=O)C(=O)Nc1ccc(NC(C)=O)cc1`, “inactive”.
Next, `Cc1cccnc1NC1(C(F)(F)F)N=C2SCCN2C1=O` (centres undefined): “inactive”; `COc1ccc(Cn2nnc3c(=O)[nH]c(C4CCCN(C(=O)c5ccccc5)C4)nc32)cc1` (centres undefined): “inactive”.
For the compound `O=C(O)/C=C/C(=O)Nc1ccc(Cc2ccc(NC(=O)/C=C/C(=O)O)cc2)cc1`, the compound was called inactive.
As for `CCC(Sc1ncccc1C(=O)O)C(=O)N1CCCC1` (centres undefined), the entry is “inactive”; as for `O=C(c1ccc2c(c1)CCN2S(=O)(=O)c1ccccc1)N1CCN(c2ccc(F)cc2)CC1`, “inactive”; as for `CC1=[N+](C)N(c2ccccc2)C(=O)C1N=C/C=C/c1ccccc1` (centres undefined), “inactive”.
Next, `CCCCN(C(=O)CSc1nnc(-c2ccc(Cl)cc2)o1)c1c(N)n(CC(C)C)c(=O)[nH]c1=O`: “inactive”; `CC(=O)Nc1ccc(S(=O)(=O)Nc2ccccc2N2CCOCC2)cc1`: “inactive”.
As for `COc1ccc(/C=C/c2cc(C(F)(F)F)[nH]c(=O)n2)cc1OC`, the call was inactive.
Regarding `Cc1cc(C)n2nc(C(=O)OC(C)C(=O)c3cc(C)c(C)cc3C)nc2n1` (centres undefined), the compound was classed as inactive.
`COc1ccc(C(=O)N/N=C/c2ccc(OC)c(COc3ccccc3)c2)cc1`: the outcome was inactive.
In the case of `Brc1ccc(-c2noc(COc3ccc4c(c3)CCC4)n2)o1`, the compound was classed as inactive.
As for `COc1cc(CN2CC(=O)N(c3cc(Cl)ccc3C)C2=S)cc(OC)c1OC`, the entry is “inactive”; as for `COc1ccc(C(=O)OCC(=O)NC2CC2)cc1S(=O)(=O)Nc1ccc(C)cc1`, “inactive”.
As to `Cc1noc(C)c1C(=O)N1CCN(c2ccc(OCc3ccccc3)cc2)CC1`, the compound was classed as inactive.
With `C/C(=N/NC(=O)c1cc(O)c(O)c(O)c1)c1ccc([N+](=O)[O-])cc1`, the call was inactive.
Next, `CCNC(=O)COC(=O)c1cccc(Br)c1`: “inactive”; `O=S(=O)(NCc1cccnc1)c1ccc(Cl)s1`: “inactive”.
Turning to `Nc1nc(-c2ccc(C(=O)O)cc2)cs1`, the compound was called inactive.
Turning to `CC(C)c1ccc(NC(=O)Cn2c(=O)oc3cccnc32)cc1`, the call was inactive.
For `CCN(C(=O)COC(=O)CCCOc1ccc(Cl)cc1C)c1c(N)n(Cc2ccccc2)c(=O)[nH]c1=O`, the result was inactive.
Take `O=C(/C=N/NC(=O)c1ccc(Cl)cc1Cl)c1ccccc1`: the call was inactive.
As to `O=c1cc(-c2ccc(O)c(O)c2)oc2cc(O[C@@H]3O[C@H](CO)[C@@H](O)[C@H](O)[C@H]3O)cc(O)c12`, the result was inactive.
As for `COc1ccc(NC(=O)Cc2nnc(SCC(=O)Nc3nccs3)n2C)cc1`, the entry is “inactive”; as for `CCn1c(CN2CCCCC2)nc2cc(S(=O)(=O)N3CCCCC3)ccc21`, “inactive”.
